# Screening results deposited in PubChem by The Scripps Research Institute Molecular Screening Center.
# FBW7 activator = human FBW7 E3 ligase activation, primary screen; Q969H0; AlphaScreen FBW7–phospho-cyclin E peptide binding, activator screen; normalized activity (activation), % at 26.1 µM; actives 0.13% (n = 650,000); AID 1259310; in the data active = normalized activity above about 1.9%;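 also: purified mutant Fbw7 with reduced substrate affinity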
# MITF inh = blocks human microphthalmia-associated transcription factor | O75030 | AlphaScreen MITF homodimerization, bead proximity signal | inhibition, % at 2.6 µM | actives 0.91% (n = 650,000); in the data active = inhibition above about 50%;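 also: 0% = vehicle wells with protein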
# TEAD-YAP inh = TEAD-YAP interaction inhibition. HEK-TIYL cells, TEAD-Gal4/YAP UAS-luciferase luminescence. AID 1259422. actives 1.4% (n = 640,000). inhibition, % at 9.12 µM; in the data active = inhibition above about 32%;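 also: 0% = median of test compound wells and 100% = reference inhibitor wells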
# GPR151 ag = activates the human receptor GPR151. actives 1% (n = 650,000). PathHunter beta-arrestin GPR151 cells, luminescence. Q8TDV0. activation, % at 11.2 µM; in the data active = activation above about 4.9%;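 also: 0% = median of compound wells and 100% = cells with positive control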
# Target sequence (Q8TDV0 whole entry, looked up): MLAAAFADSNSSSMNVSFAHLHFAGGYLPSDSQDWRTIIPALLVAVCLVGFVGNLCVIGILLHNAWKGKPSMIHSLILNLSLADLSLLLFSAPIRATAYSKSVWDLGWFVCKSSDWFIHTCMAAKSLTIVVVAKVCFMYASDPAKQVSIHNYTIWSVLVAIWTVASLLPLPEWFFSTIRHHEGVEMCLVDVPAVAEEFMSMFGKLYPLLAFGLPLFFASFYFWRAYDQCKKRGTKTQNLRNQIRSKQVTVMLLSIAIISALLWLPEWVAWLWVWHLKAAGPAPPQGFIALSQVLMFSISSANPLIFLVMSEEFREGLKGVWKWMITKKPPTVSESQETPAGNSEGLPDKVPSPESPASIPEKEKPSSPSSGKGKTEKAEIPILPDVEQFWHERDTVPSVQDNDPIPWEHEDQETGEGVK
# MITF inh conf = confirmation of human MITF inhibitors; AID 1259372; inhibition, % at 2.6 µM; AlphaScreen MITF homodimerization, biotin/His-MITF beads; actives 16% (n = 4,700); shares compounds with MITF inh;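 active = inhibition above a cutoff derived from the DMSO control wells, cut at about 28% in these data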;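 also: 0% = MITF dimer wells with DMSO only; inhibitors lower the bead chemiluminescence by keeping MITF from dimerizing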
# AlphaScreen intf2 = counter-screen: compounds optically interfering with AlphaScreen; shares compounds with MITF inh; LysRS AlphaScreen counterscreen, signal interference, triplicate; inhibition, % at 2.6 µM; actives 7.6% (n = 4,700);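 active = inhibition above a cutoff derived from the DMSO control wells, cut at about 30% in these data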
# * hit, by the source's call; nt = no result given. Only some compounds are listed: those with a hit (about 3.4% of all), similar ones and a draw of the others.
SMILES,FBW7 activator,MITF inh,TEAD-YAP inh,GPR151 ag,MITF inh conf,AlphaScreen intf2
COc1ccccc1/C=C/CN1CCN(CCOCCO)CC1,0,54*,18,1,-2,-4
Cc1ccc([N+](=O)[O-])cc1S(=O)(=O)N1CCCCC1C (centres undefined),0,8,-8,0,nt,nt
COCCN(C(C)=O)c1nnc(C2CCCO2)s1 (centres undefined),0,-1,8,0,nt,nt
COc1ccccc1/C=N/NC(=O)COc1ccc(Cl)cc1,0,13,7,-1,nt,nt
COc1ccc(C(=O)n2nc(-c3ccco3)nc2N)cc1,-1,80*,-1,-1,78*,49*
CNc1cc(-c2cnn(C)c2)nc(Nc2ccc(-n3nc(C)nc3C)cc2)n1,0,10,18,-2,nt,nt
Cc1ccc(OCCN2C(=O)CN(c3nc(C)cc(C)n3)C2=O)cc1,0,10,-6,1,nt,nt
C=CCc1cc(C)ccc1OCCNCCOC,0,53*,4,0,-1,-4
COc1cccc(/C=C(/C#N)S(=O)(=O)c2ccc(C)cc2)c1OC,0,6,-7,-1,nt,nt
c1ccc2c(CN3CCN(Cc4c[nH]c5ccccc45)CC3)cccc2c1,0,74*,18,1,-7,7
COc1cc(OC)cc(C(=O)N2CCN(Cc3ccccc3[N+](=O)[O-])CC2)c1,0,61*,7,-2,-4,9
COc1cc(CN2CCCC(C(=O)N3CCCCCC3)C2)cc(OC)c1OC (centres undefined),0,61*,0,0,-7,-9
c1ccc(CN2CCN(Cc3ccc4c(c3)OCO4)CC2)nc1,0,63*,0,1,-7,-1
O=c1c2sccc2[nH]c(=S)n1-c1cccc(Cl)c1Cl,0,-6,-5,1,nt,nt
Cc1ccnc(NC(=O)Cn2ncc3c2-c2cc(C)ccc2OC3)c1,0,-6,-1,0,nt,nt
CC(=O)Nc1ccc2nc(NC(=O)c3ccc(Cl)cc3Cl)sc2c1,0,6,-41,1,nt,nt
Nc1nonc1C(=O)N/N=C\c1ccc(O)c(O)c1,0,-5,2,-5,nt,nt
COc1ccc(C2CC(=O)C3=C(C2)NC(C)=C(C(=O)OC(C)C)C3c2cccc(Br)c2)cc1OC (centres undefined),0,-3,31,2,nt,nt
CCOC(=O)C1CCN(C(=O)c2ccc(N3CC4CC(C3)c3cccc(=O)n3C4)c(NC(=O)c3ccc(C(C)(C)C)cc3)c2)CC1 (centres undefined),0,67*,3,-3,8,19
COc1ccc(/C=C/C(=O)NCC2(c3ccccc3)CCCC2)cc1OC,0,14,-12,1,nt,nt
Cc1cccc(C)c1N1CCN(C(=O)c2cc3cc(Br)ccc3oc2=O)CC1,0,88*,6,2,-15,-1
COc1ccc(CNC(=O)CSCc2ccc(Cl)s2)cc1,0,6,1,-1,nt,nt
Cc1cccc(N2CCN(C(=O)c3ccc(N4CCCC4=O)cc3)CC2C)c1 (centres undefined),0,-2,-2,0,nt,nt
COc1ccc(-n2nc(C(=O)NCC(=O)Nc3cc([N+](=O)[O-])ccc3OC)c3ccccc3c2=O)cc1,1,13,-11,1,nt,nt
O=C(N/N=C/c1cccs1)c1cc2ccccc2cc1O,0,9,-4,0,nt,nt
SMILES,FBW7 activator,MITF inh,TEAD-YAP inh,GPR151 ag,MITF inh conf,AlphaScreen intf2
CCc1ccc(CN2CCN(C3CCCCCC3)CC2)cc1,0,79*,-13,-1,2,-2
Cc1ccc2c(c1C)C(C)(C)C1(C=Nc3c(ccc4ncccc34)O1)N2C (centres undefined),0,57*,3,2,52*,52*
O=C(CN1CCCCCC1)Nc1ccc(N2CCCC2)cc1,0,53*,-21,0,7,25
CCNc1ccc(C(=O)OCC(=O)OC(C)(C)C)cc1[N+](=O)[O-],0,5,-1,0,nt,nt
O=C(Cc1cccs1)N1CCC(Cn2cnc3ccccc32)CC1,0,65*,-7,-1,8,10
C=CCNCCOCCOc1cccc(Br)c1,0,60*,0,-1,2,4
COc1cccc(OC)c1C(=O)N1CCN(Cc2ccc(Br)cc2)CC1,1,64*,5,0,4,-2
Cc1ccccc1C(=O)N(Cc1ccc(Br)cc1)c1ccc(I)cc1,0,-8,0,-1,nt,nt
Fc1ccc(-n2nnnc2SCc2ccc(Cl)cc2)cc1Cl,0,7,4,1,nt,nt
O=C(N/N=C/c1cc(O)ccc1Br)c1ccncc1,1,114*,77*,0,120*,100*
COCCn1nnnc1C(c1cc2cccc(C)c2[nH]c1=O)N1CCCCCC1 (centres undefined),0,6,7,0,nt,nt
Cc1nnn(C23CC4CC(CC(CC(=O)Nc5ccc(F)cc5)(C4)C2)C3)n1,1,75*,-8,0,10,9
CCN1C(=O)/C(=C2\C=Cc3ccccc3N2CC)SC1=S,-1,7,-7,1,nt,nt
O=C(O)C1CCN(C2CCN(Cc3ccccc3)CC2)CC1,0,75*,1,0,12,7
COc1cccc(C(=O)N2CCN(Cc3ccc(C)cc3)CC2)c1,1,58*,-5,0,10,12
COc1cc(CN2CCN(Cc3cccc(C)c3)CC2)c([N+](=O)[O-])cc1OC,0,73*,0,0,2,11
CCCC1=C(C(=O)OCC)C(c2ccc([N+](=O)[O-])cc2)NC(=O)N1C (centres undefined),0,-20,5,-1,nt,nt
COc1ccc(NC(=O)CN(C)CC(=O)Nc2cccc(C(C)=O)c2)cc1,0,58*,1,1,-1,5
CCOC(=O)c1c(C)n(C)c2ccc(OCC(O)CN3CCCCC3)cc12 (centres undefined),0,54*,1,2,-6,1
CCn1cnc2c(Nc3ccc(C)cc3C)ncnc21,0,9,-58,-1,nt,nt
CC(NC(=O)COC(=O)CCC1CCCC1)c1ccccc1 (centres undefined),0,-7,-10,0,nt,nt
O=C(CNCCN1CCOCC1)Nc1sc2c(c1C(=O)c1ccccc1)CCCC2,-1,74*,6,0,-3,24
C/C(=N/NC(=O)c1ccccc1)C1CC1,0,-8,-58,2,nt,nt
O=[N+]([O-])c1ccccc1N1CCN(S(=O)(=O)c2ccc3ccccc3c2)CC1,0,1,6,3,nt,nt
O=C(CN1C(=O)c2ccccc2C1=O)NC1CCCCC1,0,53*,-1,1,-2,4
Cn1ncc(-c2ccnc(Nc3ccc(N4CCOCC4)cc3)c2)c1Nc1ccccc1,-1,-4,20,2,nt,nt
CCC(=O)Nc1nc2ccc(Cl)cc2s1,0,2,-29,0,nt,nt
COc1cc(CN2CCN(C(=O)c3cc(OC)c(OC)c(OC)c3)CC2)cc(OC)c1,0,55*,4,-1,4,12
CC1(c2ccccc2Cl)NC(=O)N(Cc2ccccc2C#N)C1=O (centres undefined),0,-17,11,3,nt,nt
